Cruzain noTriton = blocks cruzain activity in detergent-free assay; Potency, µM, inactives show max response, negative = inhibition, most hits filed as inhibitors; 200,000 compounds, 2.3% hits; AID 1476; purified cruzain, Z-FR-AMC fluorescence, no detergent; P25779;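 also: plate controls were enzyme without inhibitor for no effect and buffer without enzyme for full effect; nearly all actives have a fitted effect of over 40% in size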
Target sequence (P25779 123-467 limits assumed): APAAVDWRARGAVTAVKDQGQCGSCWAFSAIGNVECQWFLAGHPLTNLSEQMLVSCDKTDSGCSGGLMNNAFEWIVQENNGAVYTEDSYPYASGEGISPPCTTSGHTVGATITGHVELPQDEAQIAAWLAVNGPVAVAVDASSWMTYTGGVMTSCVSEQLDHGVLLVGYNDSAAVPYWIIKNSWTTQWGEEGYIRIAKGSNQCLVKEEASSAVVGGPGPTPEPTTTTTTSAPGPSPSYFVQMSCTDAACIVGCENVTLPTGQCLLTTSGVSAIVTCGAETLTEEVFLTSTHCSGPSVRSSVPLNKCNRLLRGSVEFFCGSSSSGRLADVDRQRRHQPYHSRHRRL
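Detergent-free condition (0.00005% Triton X-100) in acetate buffer pH 5.5 with DTT. 1.5 nM enzyme and compound were pre-mixed 15 min, then 2 uM Z-FR-AMC substrate added; reaction progress from fluorescence change between first and third reads (60 s).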
Cruzain inh Det = blocks cruzain activity in presence of Triton detergent | P25779 | purified cruzain, Z-FR-AMC fluorescence, 0.01% Triton | Potency, µM, for the others: max response, negative = inhibition, most hits filed as inhibitors | 200,000 compounds, 0.43% hits;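 also: plate controls were neutral wells for no effect and buffer without enzyme for full effect; nearly all actives have a fitted effect of over 40% in size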
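Steps: dispense cruzain (1.5 nM final) in acetate buffer pH 5.5 with DTT and 0.01% Triton X-100; pin-transfer compounds; incubate 15 min RT; add Z-FR-AMC (2 uM final); read fluorescence every 30 s, using the 60 s intensity change.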
Active calls of the source: *; u = inconclusive. Rows were chosen to be rich in hits. Some 2.6% of all compounds tested hit in one or more screens of this group. Calls follow the shape of the dose curve; as a rule, active = well fitted curve in the direction sought with a large enough effect; inconclusive = small, poorly fitted or top-dose-only effect, or another doubt; inactive = no such curve, though single readings can be large; an effect the other way counts as inactive or inconclusive. Potency is read from the fitted curve at half-maximal effect.

SMILES	Cruzain noTriton	Cruzain inh Det
Cc1ccc(CNc2nc3c(S(=O)(=O)c4ccccc4)nnn3c3ccsc23)cc1	16.4%	0.6%
CCN(CC)C(=O)N1CCn2c(nc3ccccc32)C1	-0.9%	-1.2%
CC(/C=C/c1ccc(N(C)C)cc1)=N\N=C(/N)SC1CC(=O)N(c2ccc(C(=O)O)cc2)C1=O (stereo not drawn)	10µM*	u
COc1ccccc1C(=O)NCC(=O)OCc1ccc(Br)cc1	-11.1%	-19.2%
Cc1ccc(/C=C/c2onc(C)c2S(=O)(=O)N2CCC(C(=O)N3CCC(N(C)C(C)C)CC3)CC2)cc1	7.7%	-4.6%
O=C(Nc1ccccc1)c1cc2ccccc2o1	-4.3%	-1.9%
CCCN1C(=O)c2[nH]nc(-c3ccccc3O)c2C1c1ccc(OCc2ccccc2)c(OC)c1 (stereo not drawn)	u	-8.3%
NS(=O)(=O)c1ccc2nc(NC(=O)COc3ccc(Cl)cc3Cl)sc2c1	u	-2.8%
COc1cc(C(=O)Nc2cc(C)ccc2OCc2cc(=O)n3c(C)csc3n2)cc(OC)c1OC	-2.9%	1.4%
Cc1ccc(N=Cc2nc(/C=C/c3cccc([N+](=O)[O-])c3)oc2O)cc1	5.01µM*	4.4%
COc1ccccc1-n1c(=O)n(C)c2c(C(N)=O)nc(-c3cc(OC)c(OC)c(OC)c3)nc21	-6.7%	0.2%
Cc1nn2cc(-c3ccc(Cl)cc3)nc2s1	u	4.5%
CCN(CC)c1ccc(/C=c2/sc3nnc(-c4ccccc4C)n3c2=O)cc1	u	-6.0%
CCc1ccc(-n2c(=O)c3c4c(sc3n(CC(=O)N3CCC(C)CC3)c2=O)CCC4)cc1	-5.1%	-3.2%
COc1ccc(C(NC(=O)c2ccc(-c3ccccc3)cc2)c2ccccc2)cc1 (stereo not drawn)	7.94µM*	4.7%
COC(=O)c1ccc(C2c3c(-c4ccc(Br)cc4)n[nH]c3C(=O)N2c2ccc(Cl)cc2)cc1 (stereo not drawn)	15.8µM*	-0.9%
O=C(Nc1nc2ccc(F)cc2s1)c1cccc(S(=O)(=O)N2CCc3ccccc32)c1	7.94µM*	-1.2%
O=C(CO/N=C/c1cccc([N+](=O)[O-])c1)NC1CCCCCC1	4.4%	-0.7%
O=C(NC[C@H](O)c1ccccc1)c1ccccc1	-3.7%	1.3%
CC(=O)N1c2ccc(S(=O)(=O)N3CCCCCC3)cc2CC1C(=O)NCc1cccc(C)c1 (stereo not drawn)	-4.3%	1.2%
CCc1nn(-c2cc(Oc3ccccc3)nc(-c3ccccc3)n2)c(N)c1C#N	3.16µM*	-6.0%
CCOC(=O)c1c(-c2ccc(C)cc2)csc1NC(=O)c1cc(=O)c2cc(C)ccc2o1	-22.7%	-1.7%
C=CCn1c(-c2cccc(Cl)c2)n[nH]c1=S	11.6%	-5.8%
COc1cc(OC)cc(-c2nc(-c3ccccc3OC)no2)c1	u	-1.5%
CC[C@H]1C(c2ccccc2)=NN(c2ccccc2)[C@@H]1CO	u	-7.5%
SMILES	Cruzain noTriton	Cruzain inh Det
CCc1ccccc1NC(=O)c1ccc2c(O)c(S(=O)(=O)c3ccccc3)c(=O)[nH]c2c1	6.7%	0.8%
Cc1sc(NC(=O)C2CCCC2)c(C#N)c1C	-16.7%	-18.0%
CCS(=O)(=O)NCc1ccc2[nH]c3c(c2c1)CCCC3	-22.0%	-6.4%
COc1ccc(C(=O)c2ccc(Cl)cc2)cc1	5.9%	-2.7%
Cc1ccc(NC(=O)COC(=O)CNC(=O)c2ccc3ccccc3c2)c([N+](=O)[O-])c1	3.16µM*	7.08µM*
Cc1ccc(N2CCN(S(=O)(=O)c3cc(C(=O)Nc4cc(Cl)cc(Cl)c4)ccc3F)CC2C)cc1 (stereo not drawn)	2.51µM*	1.2%
COc1cc2c(cc1NC(=O)c1ccncc1)oc1ccccc12	u	-8.6%
Cn1c(SCc2ccccc2Cl)nc2c([nH]c3ccccc32)c1=O	-3.2%	1.5%
Cc1ccccc1NCc1ccc(O)c2ncccc12	6.4%	-6.4%
O=C(c1cccs1)N1CCCc2cc(NS(=O)(=O)c3ccc(F)cc3)ccc21	7.8%	-3.9%
CCOc1ccc(C2Nc3ccc4ccccc4c3-c3c2c(=O)oc2ccccc32)cc1 (stereo not drawn)	7.94µM*	-12.7%
O=C(N/N=C/c1ccncc1)c1cccc(NC(=O)c2ccc(Cl)cc2)c1	-13.4%	28.2µM*
O=[N+]([O-])c1cccc(/C=N/Nc2nnc(-c3ccccc3)c(-c3ccccc3)n2)c1	7.94µM*	-5.4%
COc1ccccc1Oc1ccc2c(c1)C(=O)N(c1ccc(O)cc1)C2=O	20µM*	1.2%
C/C(CC(=O)Nc1ccc(OCc2ccccc2)cc1)=N\NC(=O)C(=O)Nc1cccc(C)c1	31.6µM*	-2.1%
CC(C)(C)C(=O)[C@@H]1[C@@H]2C(=O)N(C3CCCCC3)C(=O)[C@@H]2[C@H]2c3ccccc3C=CN12	u	1.6%
Cc1csc2nc(COC(=O)CNC(=O)c3ccccc3Cl)cc(=O)n12	20µM*	25.1µM*
Cc1cc(=O)oc2c(O)c(O)ccc12	-18.6%	-12.1%
Cc1ccc(C(=O)NCC(=O)OCC(=O)NC2CCS(=O)(=O)C2)cc1C (stereo not drawn)	25.1µM*	15.8µM*
O=C(CSc1nc(=O)n(Cc2ccco2)c2c1CCC2)Nc1cccc(F)c1	-11.8%	-4.8%
O=C(Cc1ccccc1)NCC(=O)OCC(=O)c1ccc(Cl)c([N+](=O)[O-])c1	15.8µM*	u
COc1cc(/C=C(/C#N)C(=O)NCCc2c[nH]c3ccccc23)ccc1OCc1ccccc1F	7.94µM*	5.1%
COc1ccc(N2CCN(S(=O)(=O)c3ccc4c(c3)CCCN4C(C)=O)CC2)cc1	-0.3%	0.6%
CCOc1ccc(NC(=O)CN(Cc2ccccc2)S(=O)(=O)c2ccc3nc(C)sc3c2)cc1	17.9%	-2.3%
CCc1ccc(-c2csc(NC(=O)Oc3ccccc3)n2)cc1	12.6µM*	0.1%
SMILES	Cruzain noTriton	Cruzain inh Det
Cc1ccc2oc(-c3cc(NC(=O)c4oc5ccccc5c4C)ccc3Cl)nc2c1	3.16µM*	-1.2%
CCc1nnc(NC(=O)c2ccc(S(=O)(=O)N3CCc4ccccc4C3)cc2)s1	u	3.6%
COc1ccccc1CNC(=O)c1ccc2nc3[nH]c4ccccc4c3nc2c1	u	-2.5%
COc1cc(/C=N/NC(N)=O)cc(Br)c1OCc1ccccc1C	20µM*	3.3%
CC(=O)c1cccc(S(=O)(=O)N2CCN(c3nc4cc(C)cc(C)c4cc3C#N)CC2)c1	15.8µM*	-1.1%
Cc1cccc(CNC(=O)c2cccc(NC(=O)N3CCSc4ncccc43)c2)c1	-8.1%	-19.5%
Cc1nc2c3ccccc3nc(NNC(=O)CCC(=O)N3CCN(c4cccc(Cl)c4)CC3)n2n1	u	1.0%
COC(=O)CSc1nc(N)c2c3c(sc2n1)CCCC3	4.9%	-10.3%
Cc1ccc(OCC(=O)Nc2ccc3nc(Nc4cccc(Cl)c4)cc(C)c3c2)cc1	20µM*	2.8%
O=C(Nc1ccc(Cl)cc1)c1cc(S(=O)(=O)N2CCCc3ccccc32)ccc1F	-13.3%	1.0%
CCC1=C2CC[C@H]3C(=O)N(CC)C(=O)[C@H]3[C@H]2[C@@]2(Cc3ccccc3)C(=O)N(CC3CC3)C(=O)N2C1=O	-4.3%	0.6%
c1ccc(CN=C2NN=C(c3cc4ccccc4o3)CS2)cc1	u	-15.8%
COc1ccc(C(=O)c2sc3nc(C)cc(-c4cccs4)c3c2N)cc1	u	-5.3%

Bioassay records as filed in PubChem.
